Laboratory results as given in PubChem BioAssay (NCI).
This is part of a sample that, as a whole, favours compounds with a hit. Of some 83,000 tested, about 20% had one in any assay.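 48-hour exposure, single concentration, 96-well plates; percent growth endpoint where 0 means no net growth. Active: below 10.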 Calls of active or inactive are those of the source.

What was measured:
Test in all cases: NCI-60 one-dose screen, 48 h (100 = growth as untreated, 0 = no growth, -100 = all killed)
Conditions in all cases: 10 µM unless noted
RPMI-8226 leukemia = tested on: RPMI-8226 leukemia
OVCAR-8 ovarian = tested on: OVCAR-8 ovarian
OVCAR-5 ovarian = tested on: OVCAR-5 ovarian
OVCAR-4 ovarian = tested on: OVCAR-4 ovarian
SK-OV-3 ovarian = tested on: SK-OV-3 ovarian
IGROV1 ovarian = tested on: IGROV1 ovarian
OVCAR-3 ovarian = tested on: OVCAR-3 ovarian
HS 578T breast = tested on: HS 578T breast
NCI/ADR-RES ovarian = tested on: NCI/ADR-RES ovarian
T-47D breast = tested on: T-47D breast

Measured: growth

CC1CCCN(CCCCCOc2ccc3oc4ccc(Cl)cc4c(=O)c3c2)C1 (stereo not given)
inactive: RPMI-8226 leukemia 61.8% | OVCAR-8 ovarian 75% | OVCAR-5 ovarian 70.4% | OVCAR-4 ovarian 63.2% | SK-OV-3 ovarian 91.9% | IGROV1 ovarian 68.7% | OVCAR-3 ovarian 76.6% | HS 578T breast 84.7% | NCI/ADR-RES ovarian 73% | T-47D breast 64.8%

COc1cc(C(=O)Nc2cc(OC)c3ccn(C)c3c2)cc2c1C[C@]1(C)CC[C@@H](O)C(C)(C)[C@H]1O2
active: RPMI-8226 leukemia -31.1% | OVCAR-3 ovarian -14.6% | HS 578T breast -12.5%
inactive: OVCAR-8 ovarian 24.1% | OVCAR-5 ovarian 55.2% | OVCAR-4 ovarian 54.8% | SK-OV-3 ovarian 15.2% | IGROV1 ovarian 25.2% | NCI/ADR-RES ovarian 13.9% | T-47D breast 19.5%

NC(=O)C(O)(c1ccccc1)c1ccccc1
inactive: RPMI-8226 leukemia 93.2% | OVCAR-8 ovarian 98.2% | OVCAR-5 ovarian 110% | OVCAR-4 ovarian 101% | SK-OV-3 ovarian 97.2% | IGROV1 ovarian 111% | HS 578T breast 97.1% | NCI/ADR-RES ovarian 102% | T-47D breast 90.1%
active: OVCAR-3 ovarian -48.6%

COc1ccc(C2CC(c3ccc(OC)cc3O)=NN2c2ccc(S(N)(=O)=O)cc2)cc1 (stereo not given)
active: RPMI-8226 leukemia -32.6%
inactive: OVCAR-8 ovarian 43% | OVCAR-5 ovarian 83.7% | OVCAR-4 ovarian 42.3% | SK-OV-3 ovarian 69.2% | IGROV1 ovarian 13.2% | OVCAR-3 ovarian 47.7% | HS 578T breast 78.1% | NCI/ADR-RES ovarian 54% | T-47D breast 24.5%

Cc1c(Cl)cccc1NC(=O)c1sc2nc3c(cc2c1N)CCCCCC3
active: OVCAR-3 ovarian -18.1%
inactive: RPMI-8226 leukemia 18.4% | OVCAR-8 ovarian 17.5% | OVCAR-5 ovarian 46.7% | OVCAR-4 ovarian 46.8% | SK-OV-3 ovarian 34.8% | IGROV1 ovarian 42.9% | HS 578T breast 24.6% | NCI/ADR-RES ovarian 17.1% | T-47D breast 40.2%

S=C(Nc1ccc(Cl)cc1)c1ccccn1
inactive: RPMI-8226 leukemia 96.8% | OVCAR-8 ovarian 92.7% | OVCAR-5 ovarian 102% | OVCAR-4 ovarian 96.9% | SK-OV-3 ovarian 94.3% | IGROV1 ovarian 93.3% | OVCAR-3 ovarian 109% | HS 578T breast 95.9% | NCI/ADR-RES ovarian 96.6% | T-47D breast 79.2%

Oc1ccc(CNNc2ccnc3c(O)cccc23)c2cccnc12
inactive: RPMI-8226 leukemia 22.2% | OVCAR-8 ovarian 20.8% | OVCAR-5 ovarian 59.1% | OVCAR-4 ovarian 34.4% | SK-OV-3 ovarian 27.6% | IGROV1 ovarian 35.1% | OVCAR-3 ovarian 37.8% | HS 578T breast 47.7% | T-47D breast 29.6%
active: NCI/ADR-RES ovarian 6.61%

COc1ccc2nc(-c3ccc(OC)c(OC)c3)cc(-c3nnc(SCC(=O)Nc4ccc(/C(C)=N\O)cc4)n3-c3ccccc3)c2c1
inactive: RPMI-8226 leukemia 47.7% | OVCAR-8 ovarian 72.4% | OVCAR-5 ovarian 102% | OVCAR-4 ovarian 95.5% | SK-OV-3 ovarian 101% | IGROV1 ovarian 28.1% | OVCAR-3 ovarian 87.8% | HS 578T breast 72.2% | NCI/ADR-RES ovarian 77.2% | T-47D breast 45.8%

CC1=C(CCCOC(=O)NCCCl)C2=C(C)C3(CC3)[C@@](C)(O)C(=O)C2=C1
active: SK-OV-3 ovarian -13.7% | IGROV1 ovarian 4.17% | OVCAR-3 ovarian 2.71%
inactive: RPMI-8226 leukemia 80% | OVCAR-8 ovarian 36.9% | OVCAR-5 ovarian 28.1% | OVCAR-4 ovarian 14.6% | HS 578T breast 99.8% | NCI/ADR-RES ovarian 29.2% | T-47D breast 16%

CC[C@]12C=CCN3CC[C@@]4(c5cc(NC(=O)CCC(=O)O[C@H]6CC[C@H]7[C@@H]8CC[C@H]9CC(=O)CC[C@]9(C)[C@H]8CC[C@]67C)c(OC)cc5N(C)[C@H]4[C@@](O)(C(=O)OC)[C@@H]1OC(C)=O)[C@@H]32
inactive: RPMI-8226 leukemia 45.2% | OVCAR-8 ovarian 75.9% | OVCAR-5 ovarian 104% | OVCAR-4 ovarian 60.7% | SK-OV-3 ovarian 98.6% | IGROV1 ovarian 69.6% | OVCAR-3 ovarian 73.2% | HS 578T breast 75.5% | NCI/ADR-RES ovarian 72.9% | T-47D breast 46.4%

CC(=O)Nc1ccc2c(c1)Cc1cc(F)ccc1-2
inactive: RPMI-8226 leukemia 93.6% | OVCAR-8 ovarian 97.5% | OVCAR-5 ovarian 106% | OVCAR-4 ovarian 109% | SK-OV-3 ovarian 106% | IGROV1 ovarian 92.8% | OVCAR-3 ovarian 98.6% | HS 578T breast 103% | NCI/ADR-RES ovarian 97.5% | T-47D breast 82.8%

CCN1CCN(Cc2ccc(NC(=O)c3cccc(C#Cc4cccc5[nH]nc(N)c45)c3)cc2C(F)(F)F)CC1
active: RPMI-8226 leukemia -36.9% | OVCAR-8 ovarian -69.9% | OVCAR-5 ovarian -20% | OVCAR-4 ovarian -2.48% | SK-OV-3 ovarian -13.5% | IGROV1 ovarian -60.3% | OVCAR-3 ovarian -62.8% | HS 578T breast -19.9% | NCI/ADR-RES ovarian -35% | T-47D breast -32%

O=C(O)c1cc(N=Nc2ccc(-c3ccc(N=Nc4c(S(=O)(=O)O)cc5ccc(Nc6ccccc6)cc5c4O)cc3)cc2)ccc1O
inactive: RPMI-8226 leukemia 104% | OVCAR-8 ovarian 107% | OVCAR-5 ovarian 109% | OVCAR-4 ovarian 102% | SK-OV-3 ovarian 98.4% | IGROV1 ovarian 100% | OVCAR-3 ovarian 103% | HS 578T breast 106% | NCI/ADR-RES ovarian 104% | T-47D breast 89.1%

O=C(Nc1cc(Br)ccn1)c1cc2cc(Nc3nc(-c4ccccc4)nc4ccccc34)ccc2oc1=O
inactive: RPMI-8226 leukemia 108% | OVCAR-8 ovarian 103% | OVCAR-5 ovarian 115% | OVCAR-4 ovarian 111% | SK-OV-3 ovarian 103% | IGROV1 ovarian 115% | OVCAR-3 ovarian 113% | HS 578T breast 107% | NCI/ADR-RES ovarian 113% | T-47D breast 98.3%

COc1ccc(-n2cc(-c3ccc(Cl)c(Cl)c3)[nH]c2=O)cc1OC
inactive: RPMI-8226 leukemia 97.6% | OVCAR-8 ovarian 94.6% | OVCAR-5 ovarian 90% | OVCAR-4 ovarian 89.9% | SK-OV-3 ovarian 101% | IGROV1 ovarian 102% | OVCAR-3 ovarian 111% | HS 578T breast 102% | NCI/ADR-RES ovarian 105% | T-47D breast 92.1%

C=C(C)[C@@H]1CC[C@]2(C(=O)O)CC[C@]3(C)[C@H](CC[C@@H]4[C@@]5(C)C[C@@H](CC#Cc6ccccc6C)C(=O)C(C)(C)[C@@H]5CC[C@]43C)[C@@H]12
inactive: RPMI-8226 leukemia 14.6% | OVCAR-8 ovarian 24.3% | OVCAR-5 ovarian 61% | OVCAR-4 ovarian 31.4% | SK-OV-3 ovarian 34.2% | IGROV1 ovarian 62% | OVCAR-3 ovarian 18.3% | HS 578T breast 45% | NCI/ADR-RES ovarian 48% | T-47D breast 20.7%

C=C1C(=O)O[C@H]2[C@H]1CC/C(COC(=O)c1c[nH]c3ccccc13)=C\CC[C@@]1(C)O[C@@H]21
inactive: SK-OV-3 ovarian 68.9%
active: RPMI-8226 leukemia -27.4% | OVCAR-8 ovarian 5% | OVCAR-5 ovarian -25.3% | OVCAR-4 ovarian -90.6% | IGROV1 ovarian -56.2% | OVCAR-3 ovarian -94.2% | HS 578T breast 3.21% | NCI/ADR-RES ovarian -4.86% | T-47D breast -49.2%

CC(=O)c1ccc(NC(=O)CSc2nnc(-c3cc(-c4ccc(C)cc4)nc4ccccc34)o2)cc1
active: RPMI-8226 leukemia 7.74% | OVCAR-4 ovarian -12.5%
inactive: OVCAR-8 ovarian 49.3% | OVCAR-5 ovarian 101% | SK-OV-3 ovarian 81.7% | IGROV1 ovarian 57.3% | OVCAR-3 ovarian 77.4% | HS 578T breast 23.3% | NCI/ADR-RES ovarian 60.2% | T-47D breast 44.8%

S=C(Nc1ccccc1)c1ccccn1
inactive: RPMI-8226 leukemia 56.5% | OVCAR-8 ovarian 91.2% | OVCAR-5 ovarian 88.9% | OVCAR-4 ovarian 100% | SK-OV-3 ovarian 90.9% | OVCAR-3 ovarian 67.7% | HS 578T breast 101% | NCI/ADR-RES ovarian 93.1% | T-47D breast 96.6%
active: IGROV1 ovarian 1.38%

Cc1cnc(-c2ccc(-c3ccc(NC(=O)Nc4c(F)cc(F)cc4F)cc3F)c3c2C(=O)NC3)[nH]1
active: OVCAR-4 ovarian -16.5% | OVCAR-3 ovarian -34% | HS 578T breast -5.61%
inactive: RPMI-8226 leukemia 22.2% | OVCAR-8 ovarian 39% | OVCAR-5 ovarian 71% | SK-OV-3 ovarian 49.6% | IGROV1 ovarian 33% | NCI/ADR-RES ovarian 72.4% | T-47D breast 73.6%

COc1ccccc1C(=O)/C=C/c1cc2cccc(OC)c2[nH]c1=O
active: RPMI-8226 leukemia -14.5% | OVCAR-8 ovarian -5.37% | IGROV1 ovarian 2.88% | OVCAR-3 ovarian -9.01% | NCI/ADR-RES ovarian 3.01%
inactive: OVCAR-5 ovarian 13.1% | OVCAR-4 ovarian 15.4% | SK-OV-3 ovarian 16.3% | HS 578T breast 39.3% | T-47D breast 11.3%

CN1CCN(CC#CCOC(=O)CNC(=O)[C@]23CCC(C)(C)C[C@H]2C2=CC[C@@H]4[C@@]5(C)CC[C@H](O)C(C)(C)[C@@H]5CC[C@@]4(C)[C@]2(C)CC3)CC1
inactive: RPMI-8226 leukemia 76.8% | OVCAR-8 ovarian 81.3% | OVCAR-5 ovarian 101% | OVCAR-4 ovarian 105% | SK-OV-3 ovarian 86.2% | IGROV1 ovarian 90.4% | OVCAR-3 ovarian 94.6% | HS 578T breast 95.5% | NCI/ADR-RES ovarian 87.6% | T-47D breast 75.5%

O=C(O)CCNC1CCCCC1
inactive: RPMI-8226 leukemia 96.3% | OVCAR-8 ovarian 99.9% | OVCAR-5 ovarian 86% | OVCAR-4 ovarian 103% | SK-OV-3 ovarian 101% | IGROV1 ovarian 105% | OVCAR-3 ovarian 108% | HS 578T breast 96.6% | NCI/ADR-RES ovarian 93.1% | T-47D breast 104%

O=[N+]([O-])c1ccc(N=Nc2c(O)c(N=Nc3cc([N+](=O)[O-])cc([N+](=O)[O-])c3O)cc(N=Nc3cc(S(=O)(=O)O)cc4cc(S(=O)(=O)O)cc(O)c34)c2O)cc1
inactive: RPMI-8226 leukemia 102% | OVCAR-8 ovarian 108% | OVCAR-5 ovarian 104% | OVCAR-4 ovarian 98.4% | SK-OV-3 ovarian 96.2% | IGROV1 ovarian 108% | OVCAR-3 ovarian 104% | HS 578T breast 101% | NCI/ADR-RES ovarian 103% | T-47D breast 109%

C#C[C@@]1(O)[C@@H](CO)O[C@@H](n2cc(Cl)c3c(N)ccnc32)[C@@H]1O
inactive: RPMI-8226 leukemia 39.9% | OVCAR-8 ovarian 26.9% | OVCAR-5 ovarian 111% | OVCAR-4 ovarian 79.9% | SK-OV-3 ovarian 95.4% | IGROV1 ovarian 88.3% | OVCAR-3 ovarian 47.6% | HS 578T breast 102% | NCI/ADR-RES ovarian 28.5% | T-47D breast 93.8%

O=C(O)COc1ccc2c(=O)c3sc4c(=O)c5ccccc5c(=O)c4c3c(=O)c2c1
active: OVCAR-5 ovarian -53.7% | OVCAR-3 ovarian 1.75% | HS 578T breast -10.1%
inactive: RPMI-8226 leukemia 43.6% | OVCAR-8 ovarian 43.8% | OVCAR-4 ovarian 27.8% | SK-OV-3 ovarian 88.1% | IGROV1 ovarian 36.6% | NCI/ADR-RES ovarian 40.8% | T-47D breast 74.1%
